Source: PubChem BioAssay (NCATS)
A number with no mark means an inactive call. Inconclusive results are not listed. Calls of active or inactive are those of the source. Unless noted, calls come from the whole dose curve; as a rule, active = well fitted curve in the direction sought with a large enough effect; inconclusive = small, poorly fitted or top-dose-only effect, or another doubt; inactive = no such curve, though single readings can be large; an effect the other way counts as inactive or inconclusive.

Experiments:
[1] = target: Cytochrome P450 1A2 (Homo sapiens) (UniProt P05177); test: p450-cyp1a2 (AID 410; calls by dose curve;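 note: -100% = full effect of reference inhibitor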)
Sequence of Cytochrome P450 1A2 (Homo sapiens) (P05177 whole entry, looked up): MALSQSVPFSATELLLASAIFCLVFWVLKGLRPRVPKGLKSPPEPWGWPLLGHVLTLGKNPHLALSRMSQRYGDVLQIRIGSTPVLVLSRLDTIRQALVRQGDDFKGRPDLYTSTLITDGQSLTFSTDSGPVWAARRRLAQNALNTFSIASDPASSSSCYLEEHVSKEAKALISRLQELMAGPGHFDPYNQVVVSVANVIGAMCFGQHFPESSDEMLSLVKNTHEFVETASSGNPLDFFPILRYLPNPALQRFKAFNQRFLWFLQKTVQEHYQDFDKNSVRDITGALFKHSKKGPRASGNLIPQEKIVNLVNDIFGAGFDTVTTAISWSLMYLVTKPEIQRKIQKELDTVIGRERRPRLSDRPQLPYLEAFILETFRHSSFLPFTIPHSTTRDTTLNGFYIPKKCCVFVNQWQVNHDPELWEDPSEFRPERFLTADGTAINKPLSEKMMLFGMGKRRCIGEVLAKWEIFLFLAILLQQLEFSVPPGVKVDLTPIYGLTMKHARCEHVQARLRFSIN
How it was run: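 Inhibition was calculated relative to 57 uM furafylline (full inhibition). The reaction used human CYP1A2 at 20nM with Luciferin-ME at its Km, 100uM, driven by an NADPH-regenerating system for 60 min at room temperature.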

[2] = NFAT Signaling Pathway (AID 444; active = well fitted curve in either direction with a large enough effect, not every such curve was filed as active;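 note: carbachol stimulus at about its EC50 of 1 µM final; % is set by controls: 0 for no effect and ±100 for the full control effect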); conditions: Jurkat NFAT-bla M1, carbachol, beta-lactamase ratio, 5 h; at 17.2 µM (top of the series) unless noted
How it was run: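 Jurkat cells with NFAT-driven β-lactamase reporter and co-expressed M1 receptor, stimulated with carbachol (final 1 uM, ~EC50), compound titration, 5 h at 37 °C. CCF4 loaded 1 h at RT; 460/530 nm ratio gave %activity and AC50.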

[3] = Stat Signaling Pathway (AID 446; active = well fitted curve in either direction with a large enough effect, not every such curve was filed as active;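 note: ME-180 cervical cancer cells given 40 pM IL-6 alongside compound; SIE-controlled beta-lactamase reporter measured as 460/530 nm FRET emission ratio; % is set by controls: 0 for no effect and ±100 for the full control effect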); conditions: ME-180 SIE beta-lactamase reporter, IL-6 stimulated, 5 h; at 17.2 µM (top of the series) unless noted
How it was run: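 Screening format detects activators and inhibitors alike: ME-180 SIE-bla cells stimulated at 40 pM IL-6 for 5 hrs with compound, then dual-emission beta-lactamase read at 405 nm excitation.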

[4] = target: Glucocorticoid receptor (Homo sapiens) (UniProt P04150); test: GR-GFP Redistribution (AID 450;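 active = compounds whose dose series gives a full or clear partial fitted curve of increased nuclear translocation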; note: potency is the fitted concentration of half-maximal effect)
Sequence of Glucocorticoid receptor (Homo sapiens) (P04150 whole entry, looked up, the tested form may be a part): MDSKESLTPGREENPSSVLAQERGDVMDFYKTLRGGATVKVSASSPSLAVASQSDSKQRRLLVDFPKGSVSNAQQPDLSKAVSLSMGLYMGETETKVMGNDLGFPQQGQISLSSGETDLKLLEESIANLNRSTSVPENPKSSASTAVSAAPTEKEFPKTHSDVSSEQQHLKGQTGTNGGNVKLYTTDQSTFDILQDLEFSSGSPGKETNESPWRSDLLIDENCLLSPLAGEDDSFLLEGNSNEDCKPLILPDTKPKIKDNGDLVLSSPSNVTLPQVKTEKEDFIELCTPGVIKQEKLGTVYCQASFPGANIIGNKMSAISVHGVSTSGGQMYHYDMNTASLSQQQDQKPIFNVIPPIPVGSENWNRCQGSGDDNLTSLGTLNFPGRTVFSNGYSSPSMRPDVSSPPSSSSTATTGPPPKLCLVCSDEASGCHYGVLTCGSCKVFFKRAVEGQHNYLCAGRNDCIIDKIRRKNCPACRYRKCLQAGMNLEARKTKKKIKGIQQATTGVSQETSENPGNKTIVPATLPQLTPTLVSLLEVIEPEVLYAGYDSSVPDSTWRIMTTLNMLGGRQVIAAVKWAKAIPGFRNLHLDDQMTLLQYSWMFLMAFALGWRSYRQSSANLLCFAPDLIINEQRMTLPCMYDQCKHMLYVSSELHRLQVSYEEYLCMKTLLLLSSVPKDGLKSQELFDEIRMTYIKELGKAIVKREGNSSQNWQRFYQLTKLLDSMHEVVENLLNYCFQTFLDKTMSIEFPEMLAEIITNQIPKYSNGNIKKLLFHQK

[5] = target: Glucocorticoid receptor (Homo sapiens) (UniProt P04150); test: GR-EFC Redistribution (AID 451; calls by dose curve; note: potency is the fitted concentration of half-maximal effect); conditions: CHO-K1 GR-EFC translocation, beta-gal luminescence, 2 h
How it was run: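 CHO-K1 cells expressing nuclear EA and GR-ED fragments of b-gal; compounds titrated up to 46 uM final, 2 h at 37 C. GR nuclear translocation read as complemented b-gal luminescence after 1 h RT detection.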

[6] = target: Mitogen-activated protein kinase 10 (Mus musculus) (UniProt Q61831); test: JNK3 AlphaScreen Assay (AID 530; active = well fitted curve in either direction with a large enough effect, not every such curve was filed as active;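 note: kinase came from lysate of stimulated human HepG2 cells; signal reports phosphorylation of biotinylated GST-cJun 1-79 at Ser73 with 10 µM ATP; % is set by controls: 0 for no effect and ±100 for the full control effect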)
How it was run: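 qHTS format: compounds tested as titrations against IL-1beta/TNF-alpha-activated HepG2 lysate JNK3 with biotin-GST-cJun substrate and 10 uM ATP at room temperature. Loss of anti-phospho-cJun AlphaScreen signal indicates inhibition.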

[7] = target: 3',5'-cyclic-AMP phosphodiesterase 4B (Homo sapiens) (UniProt Q07343); test: qHTS Assay for Inhibitors of PDE-IV (AID 607; active = well fitted activation curve with a large enough effect in the main read-out, with a control signal flat, not every such curve was filed as active; note: % of control where 0% means no effect)
Sequence of 3',5'-cyclic-AMP phosphodiesterase 4B (Homo sapiens) (Q07343 whole entry, looked up): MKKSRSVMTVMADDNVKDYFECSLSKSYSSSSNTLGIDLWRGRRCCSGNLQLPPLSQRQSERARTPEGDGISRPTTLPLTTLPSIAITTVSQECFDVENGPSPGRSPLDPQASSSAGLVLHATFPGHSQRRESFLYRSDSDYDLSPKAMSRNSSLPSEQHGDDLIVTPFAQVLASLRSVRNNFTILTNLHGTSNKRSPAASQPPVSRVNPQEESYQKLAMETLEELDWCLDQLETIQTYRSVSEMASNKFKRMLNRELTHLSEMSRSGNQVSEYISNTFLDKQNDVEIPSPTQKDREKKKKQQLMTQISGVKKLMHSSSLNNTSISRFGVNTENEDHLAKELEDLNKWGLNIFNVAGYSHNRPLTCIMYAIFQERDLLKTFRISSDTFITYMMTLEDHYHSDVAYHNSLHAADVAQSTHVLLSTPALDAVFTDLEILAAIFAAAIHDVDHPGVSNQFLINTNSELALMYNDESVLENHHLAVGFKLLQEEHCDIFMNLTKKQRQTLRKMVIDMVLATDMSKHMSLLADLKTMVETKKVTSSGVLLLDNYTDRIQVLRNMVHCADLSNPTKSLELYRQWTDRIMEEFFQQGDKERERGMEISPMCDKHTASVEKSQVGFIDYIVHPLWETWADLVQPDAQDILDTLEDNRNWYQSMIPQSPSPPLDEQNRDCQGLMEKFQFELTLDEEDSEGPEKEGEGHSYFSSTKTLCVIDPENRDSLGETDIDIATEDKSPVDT
How it was run: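 The readout is membrane depolarisation from a cAMP-sensing CNG channel, detected with a potential dye at ex 535/em 590. Cells were HEK293-derived (endogenous PDE-IV) at 1000 cells/well, titrated up to 22.9 uM final.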

[8] = target: ATP-dependent 6-phosphofructokinase (Trypanosoma brucei brucei) (UniProt O15648); test: qHTS Assay to Find Inhibitors of T. brucei phosphofructokinase: hit validation (AID 492961);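 note: luminescence reports ADP formed as PFK phosphorylates fructose-6-phosphate with ATP; % is set by controls: 0 for no effect and ±100 for the full control effect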
Sequence of ATP-dependent 6-phosphofructokinase (Trypanosoma brucei brucei) (O15648 whole entry, looked up): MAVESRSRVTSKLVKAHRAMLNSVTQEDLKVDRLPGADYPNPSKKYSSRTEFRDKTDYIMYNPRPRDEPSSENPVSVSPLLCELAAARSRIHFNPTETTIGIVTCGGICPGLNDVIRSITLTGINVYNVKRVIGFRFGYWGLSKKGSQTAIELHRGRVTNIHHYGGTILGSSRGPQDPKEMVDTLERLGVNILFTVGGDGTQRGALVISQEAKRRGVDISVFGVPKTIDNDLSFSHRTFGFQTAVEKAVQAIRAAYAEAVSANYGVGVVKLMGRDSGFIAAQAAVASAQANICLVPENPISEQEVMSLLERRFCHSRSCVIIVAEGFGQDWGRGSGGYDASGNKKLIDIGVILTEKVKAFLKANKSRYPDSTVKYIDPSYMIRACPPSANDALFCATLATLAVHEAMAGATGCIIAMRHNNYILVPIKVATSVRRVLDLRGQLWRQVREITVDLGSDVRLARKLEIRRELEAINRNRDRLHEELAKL
How it was run: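 Compounds titrated; %activity normalized to 0x and 1x enzyme controls, curve-fitted. Readout: ADP-Glo luminescence after 45 min room-temperature reaction of 1.25 nM PFK, 0.1 mM ATP, 0.5 mM F6P, pH 8.0.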

[9] = S16 Schwann cell PMP22 intronic element firefly luciferase assay (AID 624032); note: potency is the fitted concentration of half-maximal effect; nearly all actives have a fitted effect of over 30% in size
How it was run: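 Rat S16 Schwann cells stably carrying firefly luciferase driven by a PMP22 intronic element, in 10% FBS, treated 24 h at 37 C. ONE-Glo luminescence normalized to PTC124 control and DMSO (0%); curves classed by r2, magnitude and activity.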

[10] = qHTS profiling for inhibitors of Plasmodium falciparum proliferation (AID 504749); note: potency is the fitted concentration of half-maximal effect; nearly all actives have a fitted effect of over 60% in size; conditions: P. falciparum in erythrocytes, SYBR Green DNA, 72 h
How it was run: (§1)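 Readout was DNA-dye fluorescence from lysed cultures, ex 485/em 535 nm. Parasitized red cells had grown 72 h with compound; data scaled between 0.29 uM artemisinin and DMSO wells and corrected using vehicle-only plates.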

3D7 = test: as above; conditions: P. falciparum in erythrocytes, SYBR Green DNA, 72 h; series mostly up to 28.7 µM
How it was run: as §1

7G8 = test: as above; conditions: P. falciparum in erythrocytes, SYBR Green DNA, 72 h; series mostly up to 28.7 µM
How it was run: as §1

AA1029 = test: as above; conditions: P. falciparum in erythrocytes, SYBR Green DNA, 72 h; series mostly up to 28.7 µM
How it was run: as §1

AS120 = test: as above; conditions: P. falciparum in erythrocytes, SYBR Green DNA, 72 h; series mostly up to 28.7 µM
How it was run: as §1

ATS189 = test: as above; conditions: P. falciparum in erythrocytes, SYBR Green DNA, 72 h; series mostly up to 28.7 µM
How it was run: as §1

ATS95 = test: as above; conditions: P. falciparum in erythrocytes, SYBR Green DNA, 72 h; series mostly up to 28.7 µM
How it was run: as §1

C2A = test: as above; conditions: P. falciparum in erythrocytes, SYBR Green DNA, 72 h; series mostly up to 28.7 µM
How it was run: as §1

CP185 = test: as above; conditions: P. falciparum in erythrocytes, SYBR Green DNA, 72 h; series mostly up to 28.7 µM
How it was run: as §1

CP191 = test: as above; conditions: P. falciparum in erythrocytes, SYBR Green DNA, 72 h; series mostly up to 28.7 µM
How it was run: as §1

CP192 = test: as above; conditions: P. falciparum in erythrocytes, SYBR Green DNA, 72 h; series mostly up to 28.7 µM
How it was run: as §1

CP194 = test: as above; conditions: P. falciparum in erythrocytes, SYBR Green DNA, 72 h; series mostly up to 28.7 µM
How it was run: as §1

CP201 = test: as above; conditions: P. falciparum in erythrocytes, SYBR Green DNA, 72 h; series mostly up to 28.7 µM
How it was run: as §1

CP203 = test: as above; conditions: P. falciparum in erythrocytes, SYBR Green DNA, 72 h; series mostly up to 28.7 µM
How it was run: as §1

CP211 = test: as above; conditions: P. falciparum in erythrocytes, SYBR Green DNA, 72 h; series mostly up to 28.7 µM
How it was run: as §1

CP215 = test: as above; conditions: P. falciparum in erythrocytes, SYBR Green DNA, 72 h; series mostly up to 28.7 µM
How it was run: as §1

CP217 = test: as above; conditions: P. falciparum in erythrocytes, SYBR Green DNA, 72 h; series mostly up to 28.7 µM
How it was run: as §1

CP237 = test: as above; conditions: P. falciparum in erythrocytes, SYBR Green DNA, 72 h; series mostly up to 28.7 µM
How it was run: as §1

CP238 = test: as above; conditions: P. falciparum in erythrocytes, SYBR Green DNA, 72 h; series mostly up to 28.7 µM
How it was run: as §1

CP247 = test: as above; conditions: P. falciparum in erythrocytes, SYBR Green DNA, 72 h; series mostly up to 28.7 µM
How it was run: as §1

CP250 = test: as above; conditions: P. falciparum in erythrocytes, SYBR Green DNA, 72 h; series mostly up to 28.7 µM
How it was run: as §1

CP252 = test: as above; conditions: P. falciparum in erythrocytes, SYBR Green DNA, 72 h; series mostly up to 28.7 µM
How it was run: as §1

CP256 = test: as above; conditions: P. falciparum in erythrocytes, SYBR Green DNA, 72 h; series mostly up to 28.7 µM
How it was run: as §1

CP260 = test: as above; conditions: P. falciparum in erythrocytes, SYBR Green DNA, 72 h; series mostly up to 28.7 µM
How it was run: as §1

SMILES: CC[C@]1([C@H]2O[C@@H]([C@@H]3O[C@](O)(CO)[C@@H](C)C[C@H]3C)C[C@H]2C)CC[C@@H]([C@]2(C)CC[C@@]3(C[C@@H](O)[C@@H](C)[C@@H]([C@H](C)[C@H](OC)[C@H](C)C(=O)O)O3)O2)O1
- Potency [1]: inactive
- activity change, negative = inhibition [2]: 20.4%
- activity, negative = inhibition [3]: -3.04%
- Potency [4]: > 20600 nM
- Potency [5]: > 20600 nM
- Potency [6]: inactive
- Potency [7]: inactive
- Potency [8]: inactive
- Potency [9]: 510 nM (active)
- Potency ([10]; parasite line A): 25.1 nM (active)
- Potency ([10]; parasite line B): 25.1 nM (active)
- Potency (3D7): 25.1 nM (active)
- Potency (7G8): 15.8 nM (active)
- Potency (AA1029): 39.8 nM (active)
- Potency (AS120): 22.4 nM (active)
- Potency (ATS189): 50.1 nM (active)
- Potency (ATS95): 50.1 nM (active)
- Potency (C2A): 28.2 nM (active)
- Potency (CP185): 50.1 nM (active)
- Potency (CP191): 31.6 nM (active)
- Potency (CP192): 33.8 nM (active)
- Potency (CP194): 33.8 nM (active)
- Potency (CP201): 42.6 nM (active)
- Potency (CP203): 23.9 nM (active)
- Potency (CP211): 33.8 nM (active)
- Potency (CP215): 33.8 nM (active)
- Potency (CP217): 39.8 nM (active)
- Potency (CP237): 17.8 nM (active)
- Potency (CP238): 35.5 nM (active)
- Potency (CP247): 31.6 nM (active)
- Potency (CP250): 39.8 nM (active)
- Potency (CP252): 35.5 nM (active)
- Potency (CP256): 50.1 nM (active)
- Potency (CP260): 20 nM (active)
